Bioassay records deposited in PubChem by National Center for Advancing Translational Sciences (NCATS).
Shiga inhibitor: A qHTS for Small Molecule Inhibitors of Shiga Toxin | Vero cells, Shiga toxin protein synthesis inhibition reporter | inhibition, % at 38.7 µM | hit rate 9.2% among 290,000; in the data active means inhibition mostly above about 28%, no sharp cut-off; inactive means mostly below about 43%
AMA1 RON2 block: qHTS for Inhibitors of AMA1-RON; Towards Development of Antimalarial Drug Lead: Primary Screen | AlphaScreen AMA1-biotinylated RON2 peptide binding | Plasmodium falciparum AMA1 (3D7) - RON2 peptide interaction | AID 720542, 2013 | Potency, µM (top dose mostly 58.2 µM), actives largely listed as inhibitors | hit rate 0.2% among 360,000; further: nearly all actives have a fitted effect of over 45% in size
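AMA1 (3D7) with his tag at 25 nM final met compounds first, then biotinylated RON2 peptide at 25 nM; detection used donor plus acceptor beads, 10 µg/mL apiece, read by AlphaScreen after 30 min at room temperature.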
SARS PLpro yeast: qHTS of Yeast-based Assay for SARS-CoV PLP; S. cerevisiae expressing SARS-CoV PLpro, growth rescue; Potency, µM (series often up to 32.9 µM), most hits filed as activators; hit rate 0.19% among 330,000; AID 485353, 2010; calls by dose curve; further: nearly all actives have a fitted effect of over 55% in size
Pf growth 48h: Primary qHTS for delayed death inhibitors of the malarial parasite plastid, 48 hour incubation; P. falciparum luciferase growth in erythrocytes, 48 h; hit rate 5.9% among 310,000; Potency, µM (series often up to 28.7 µM), actives largely listed as inhibitors
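Compounds are pin-transferred into medium, infected erythrocytes (2% hematocrit, 0.1% parasitemia final) are added, and plates sit one parasite generation at 37 C in 5% CO2. Detection reagent is then added and luminescence measured.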
CHX counter: Cycloheximide Counterscreen for Small Molecule Inhibitors of Shiga Toxin; hit rate 12% among 300,000; cell reporter, cycloheximide protein synthesis inhibition counterscreen; max response, %; in the data active means max response mostly above about 13%, no sharp cut-off; inactive means mostly below about 14%; further: read at 38.3 µM for the half of the compounds with a filed dose
Pf growth 96h: Primary qHTS for delayed death inhibitors of the malarial parasite plastid, 96 hour incubation; P. falciparum luciferase reporter growth, 96 h; Potency, µM (doses to about 28.7 µM), most hits filed as inhibitors; hit rate 6.9% among 320,000; AID 504834, 2011
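Erythrocytes infected with luciferase-expressing P. falciparum were dispensed at 2% hematocrit and 0.05% parasitemia (final), then incubated with compounds 96 hours at 37 C in 5% CO2. Luminescence after detection reagent addition reported growth.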
Numbers stand for hits; – = inactive; ? = inconclusive; · = no result shown; [ ] = dose if it differs, or a comment. An excerpt weighted towards active compounds, which were near 19% of everything screened. Unless noted, the call rests on the fitted dose curve; in most records, active means well fitted curve in the direction sought with a large enough effect; inconclusive means small, poorly fitted or top-dose-only effect, or another doubt; inactive means no such curve, though single readings can be large; an effect the other way counts as inactive or inconclusive.

SMILES	Shiga inhibitor	AMA1 RON2 block	SARS PLpro yeast	Pf growth 48h	CHX counter	Pf growth 96h
COc1ccc(NC(=O)CCCn2nc(C)c3c(C)n(-c4ccccc4)nc3c2=O)cc1	–	–	–	–	–	?
CSC1=C(C#N)C(c2ccc(C)s2)CC(=O)N1 (centres undefined)	–	–	–	–	–	2.33µM
O=C(OCC(=O)N1CCN(c2ccccc2)CC1)c1ccc[n+]([O-])c1	–	–	–	–[5.75 µM]	–	–[5.75 µM]
c1ccc(CNC2CC3CCC2C3)cc1 (centres undefined)	·	–	·	·	·	·
CCOC(=O)C1(C)CCCN(C(=O)c2ccc(OC(F)F)cc2)C1 (centres undefined)	·	–	·	·	·	·
CCOC(=O)CNc1nc(C#N)nc(N2CCOCC2)n1	–	–	–	?	–	–
CCCNC(=O)COCc1cc(-c2ccc3c(c2)OCO3)on1	36	–	–	–[0.00184 µM]	29	–
COc1cc(N/C(=N/S(=O)(=O)c2ccccc2)c2ccccc2)ncn1	68	–	·	–	46	–
O=C(NCC1CCOCC1)c1ccc(-c2ccc(F)c(F)c2)c2ccoc12	·	–	·	·	·	·
CCc1ccc(S(=O)(=O)Nc2ccc(N3CCN(C)CC3)cc2)cc1	–	–	–	?	–	–
COc1ccc(C(=O)N2CCC3(CC2)NCCc2[nH]cnc23)cc1	–	–	–	–	–	–
CNC(=S)N/N=C1\CC(c2ccccc2)Oc2ccccc21 (centres undefined)	–	–	–	10µM	–	6.6µM
C=CCOc1ccc(/C(O)=C2/C(=O)C(=O)N(CCCn3ccnc3)C2c2ccco2)cc1 (centres undefined)	65	–	–	–	32	–
CCc1nn2c(=O)cc(COC(=O)c3cc(Cl)c(OC)c(OC)c3)nc2s1	·	–	–	12µM	·	?
CC(C)(C)OC(=O)NCCCCCNC(=O)c1[nH]cnc1C(=O)Nc1ccccc1	·	–	–	?	·	?
COc1ccc(Cc2nnc(NC(=O)c3ccccc3[N+](=O)[O-])s2)cc1	–	–	–	–	–	–
CCCC(=O)NCCc1nc2cc([N+](=O)[O-])ccc2n1C	–	–	–	–	–	–
CC(=O)COc1nc2c(c(-c3ccco3)c1C#N)CCc1ccccc1-2	–	–	–	11.7µM	–	11.7µM
COc1ccc(S(=O)(=O)N2CCCC2CNC(=O)C(=O)NCc2cccs2)cc1 (centres undefined)	·	–	–	?	·	?
Cc1cccc(NC(=O)CSc2nnc(-c3ccc(S(=O)(=O)N4CCOCC4)cc3)n2C)c1	–	–	–	?	–	?
Oc1c(Br)cc(Br)cc1C=Nc1cccc2ncccc12	·	–	·	·	·	·
CN(CC(=O)NCc1ccco1)CC(=O)Nc1cc(S(C)(=O)=O)ccc1Cl	·	–	–	–	·	–
CCOC(=O)C1CCN(S(=O)(=O)c2ccc(NC(=O)c3ccco3)cc2)CC1	–	–	–	–	–	–
Nc1c(C(=O)Nc2nc3ccccc3s2)sc2nc(-c3cccs3)ccc12	–	–	–	–	–	–
CCCC(=O)NC(=S)Nc1ccccc1F	–	–	–	–	15	–
SMILES	Shiga inhibitor	AMA1 RON2 block	SARS PLpro yeast	Pf growth 48h	CHX counter	Pf growth 96h
Cc1ccc(NC(=O)c2ccccc2)cc1OC(=O)c1ccccc1	–	–	–	–	13	–
Cc1nnc(-c2cccc(Br)c2)c2cn(-c3ccccc3)nc12	–	–	–	–	–	–[5.75 µM]
COc1cc(NC(=O)C/C(C)=N/NC(=O)c2cccs2)c(OC)cc1Cl	67.5	–	–	–	25.3	–
COc1ccc(C(=O)NCCS(=O)(=O)N2CCc3ccccc3C2)c(OC)c1	·	–	–	–	·	–
COC(=O)C1=C(c2ccc(Cl)c(C(F)(F)F)c2)C[C@@H]2CC[C@H]1N2C(=O)NCCOc1ccccc1	·	–	–	12µM	·	4.7µM
O=C(c1cc(Cl)ccc1OCc1ccccc1)N1CCOCC1	–	–	–	–	20	–
O=C(O)CSc1nnc(-c2ccc(Cl)cc2Cl)n1Cc1ccccc1	–	–	–	–	–	–
COC(=O)Nc1c(-c2ccccc2)nc2ccc(Cl)cn12	–	–	–	–	–	?
CSc1ccc(/C=C(\NC(=O)c2ccc(C)cc2)C(=O)Nc2cccc(C)c2)cc1	–	–[11.6 µM]	–	–	–	–
C[C@H]1CN([C@@H](C)CO)C(=O)c2cccc(NS(=O)(=O)c3cn(C)cn3)c2O[C@H]1CN(C)S(C)(=O)=O	·	–	–	·	·	·
Cc1cccc(N(C(=O)CCC(=O)Nc2cccnc2)C(C(=O)NC2CCCC2)c2ccncc2)c1 (centres undefined)	–	–	–	?	–	12µM
COc1ccc(-c2csc(NC(=O)COC(=O)C3=COCCO3)n2)cc1	–	–	–	–	33	–
COc1ccc(CNCc2ccncc2)cc1OC	–	–	–	?	–	10.4µM
CS(=O)(=O)c1ccc2nc(NC(=O)CCNC(=O)c3ccccc3Cl)sc2c1	·	–	–	10µM	·	–
Cc1c(C(=O)N/N=C/c2ccccc2)[nH]c2ccc(Cl)cc12	40.5	–	–	–	27.2	?
Nc1c(C(=O)NCc2ccco2)c2nc3ccccc3nc2n1CCN1CCCCC1	–	–	–	?	–	9.3µM
CNC(=S)Nc1ccc([N+](=O)[O-])cc1C	–	–	–	–	–	–
CC(=O)N1CCC2(CC1)CC(=O)c1cc(OCC(=O)N3CCCC3)ccc1O2	–	–	–	–	–	?
Cc1cccc(Oc2coc3cc(OC(=O)c4cccs4)ccc3c2=O)c1	50	–	–	–	29	–
O=[N+]([O-])c1ccccc1OCCCN1CCOCC1	–	–	–	–	9.3	–
CC(=O)Nc1ccc(N=NN2CCOCC2)cc1	73	–	11µM	–	46	–
CCOc1cc2c(cc1OCC)-n1cccc1C(c1ccc(OC(F)F)cc1)NC2 (centres undefined)	–	–	–	13.1µM	–	–
CC(C)CC(N)c1csc(Nc2cnccn2)n1 (centres undefined)	·	–	·	·	·	·
O=C(NCCN1CCOCC1)c1ccc2c(c1)ncn2C1CCCCC1	–	–	–	–	–	–
NN=C(c1cccc([N+](=O)[O-])c1)c1cccc([N+](=O)[O-])c1	·	–	·	·	·	·
CCCOc1ccc(/C(O)=C2/C(=O)C(=O)N(CCCn3ccnc3)C2c2ccco2)cc1 (centres undefined)	–	–	–	–	28	–
Fc1cccc(NC(=S)Nc2ccc(Br)cc2)c1	–	–	–	–	19.3	?
COc1ccccc1C(CNC(=O)c1ccc(-c2ccccc2Cl)o1)N1CCCC1 (centres undefined)	·	–	–	14.7µM	·	10.4µM
CCC(=O)Nc1c(-c2ccc(C)cc2)nc2ccc(C)cn12	–	–	–	?	–	12µM
